Activity calls are given as the source filed them. How the source made its calls: active means hit-call score of the fitted dose curve at least 0.9, where 1 is the maximum; inactive means score below 0.9.
Read-out: CYP4A11 (gene 1579)
Experiment: LTEA_HepaRG_CYP4A11: Life Technologies and Expression Analysis (LTEA) Assay for CYP4A11 using HepaRG (AID 2283486)
Conditions: mRNA level, 48 h; actives raise or lower the signal
Description: LTEA_HepaRG is a cell based, multiplexed-readout assay that uses HepaRG, a human liver cell line, with measurements taken at 48 hours after chemical dosing on a 96-well plate.LTEA_HepaRG_CYP4A11 is one of 102 assay component(s) measured in the LTEA HepaRG cell culture assay. It is a marker of NR mediated metabolism.Data from the assay component LTEA_HepaRG_CYP4A11 was analyzed into 1 endpoint. This assay endpoint, LTEA_HepaRG_CYP4A11, was analyzed with bidirectional fitting relative to DMSO as the negative control and baseline of activity. Using a type of inducible reporter, measures of mRNA induction for gain or loss-of-signal activity can be used to understand regulation of transcription factor activity. To generalize the intended target to other relatable targets, this assay endpoint is annotated to the cyp intended target family, where the subfamily is xenobiotic metabolism.
A total of 1060 chemcials from the ToxCast library were tested in eight-point concentration-response experiments. Cell culture and cytotoxicity assays were conducted at Thermo Fisher Scientific's Custom Services facility (Madison, WI). A single lot of human HepaRG cells (Thermo Fisher Scientific, Frederick, MD) was used for the cell culture experiments. 96-well format collagen type I coated plates of human HepaRG cells were prepared using established methods. Briefly, cryopreserved HepaRG cells were thawed, plated at a density of approximately 100,000 cells/well in HepaRG Thaw, Plate, and General Purpose media (HPRG770, Thermo Fisher Scientific), and incubated for 48 hours. 0.5% DMSO was selected as vehicle control to balance the requisite need of DMSO in HepaRG cultures to maintain differentiation (for example, baseline metabolism, proportions of hepatocytes vs. cholangiocytes), while enabling further hepatic receptor pathway activation (for example, PXR and CAR) in response to chemical exposure. 48 hours after plating, the culture medium was replaced with HepaRG Serum-Free Incudtion Media. Cells were exposed to each test chemical in duplicate and maintained in CO2 incubators for another 48 hours. Chemical plates were thawed to room temperature and 200x concentrations of treatment groups were prepared. 8-point conentration-reponse curves were made with the highest exposure at 100 uM, followed by half-log dilutions, all in 0.5% DMSO. Each test plate contained variouse controls, induction positive controls (1mM phenobarbital), cytotoxicity positive controls ([…] aflatoxin B1), vehicle controls (0.5% DMSO), and total lysis controls (0.5% DMSO). Cell morphology images were taken using an Essen IncuCyte FLR automated microscope, with six 96-well plates imaged in about 24 minutes. Images were captured and exported and JPEG files. Spent culture media was transfered to black-well plates for the LDH assay, and remaining media was sorted at -80 C for later use. Cells were treated with RLT buffer and frozen until shipped for gene expression analysis. Total RNA was isolated from the cell suspension in 75 uL of Buffer RLT (Qiagen, Germantown, MD 20874) by Quintiles/Expression Analysis (Durham, NC) using a custom isolation procedure. Total RNA from each plate well was transferred to a preamplification plate. Fluidigm's 96.96 Dynamic ArrayTM (Fluidigm, Amsterdam, the Netherlands) technology was used for gene expression analyses by quantitative reverse transcription polymerase chain reaction (qRT-PCR, performed by Quintiles/Expression Analysis, Durham, NC)89. Standard TaqManTM Assays (Applied Biosystems/ThermoFisher Scientific, Foster City, CA) were used to assess the expression of 93 genes selected based on their selectivity and sensitivity to important hepatic receptors known to be modulated by environmental chemicals; importance in human hepatocyte functionality; and hepatotoxicity. […]

Structure (SMILES) | outcome | AC50
Cc1cc(-c2ccc(N)c(C)c2)ccc1N | inactive | 
O=C(O)C(F)(F)C(F)(F)C(F)(F)C(F)(F)C(F)(F)F |  | 50 µM (active)
c1cc2ccc3cccc4ccc(c1)c2c34 | inactive | 
CCCCCCCCOC(=O)c1ccccc1C(=O)OCCCCCCCC | inactive | 
CN(C)CCO | inactive | 
C=CC(=O)NCNC(=O)C=C | inactive | 
CCCCCCCCCc1ccc(O)cc1 |  | 33.5 µM (active)
Cc1cccc([N+](=O)[O-])c1 | inactive | 
CO/C=C(/C(=O)OC)c1ccccc1COc1cccc(C(F)(F)F)n1 |  | 3.9 µM (active)
Oc1ccc(C(c2ccc(O)cc2)(C(F)(F)F)C(F)(F)F)cc1 |  | 76.6 µM (active)
Cc1ccccc1[N+](=O)[O-] | inactive | 
CCSC(=O)N(CC)C1CCCCC1 | inactive | 
CCNc1nc(NC(C)C)nc(SC)n1 |  | 50 µM (active)
Clc1ccc(C(c2ccccc2Cl)C(Cl)(Cl)Cl)cc1 (stereo not given) |  | 40.7 µM (active)
O=C(O)C(F)(F)C(F)(F)C(F)(F)C(F)(F)C(F)(F)C(F)(F)C(F)(F)C(F)(F)F |  | 89.5 µM (active)
Oc1ccc(Cl)cc1Cl | inactive | 
Clc1ccc(C(Cl)(Cl)Cl)cc1 | inactive | 
Nn1cnnc1 | inactive | 
Cc1ccccc1CO[C@@H]1C[C@@]2(C(C)C)CC[C@]1(C)O2 | inactive | 
CC1=C2C[C@H]3[C@@H](CC=C4C[C@@H](O)CC[C@@]43C)[C@@H]2CC[C@]12O[C@@H]1C[C@H](C)CN[C@H]1[C@H]2C | inactive | 

Structure (SMILES) | outcome | AC50
C[C@]12CCC(=O)C=C1CC[C@@H]1[C@@H]2CC[C@]2(C)C(=O)CC[C@@H]12 |  | 85.7 µM (active)
C1CC2OC2CC1C1CO1 (stereo not given) | inactive | 
O=S(=O)(O)C(F)(F)C(F)(F)C(F)(F)C(F)(F)F | inactive | 
COS(=O)(=O)OC | inactive | 
COc1ccc(O)c(C(C)(C)C)c1 | inactive | 
ClC(Cl)=C(c1ccc(Cl)cc1)c1ccc(Cl)cc1 | inactive | 
CCCN(CCC)N=O | inactive | 
C=CC(N)=O | inactive | 
CCOC(=O)C(O)(c1ccc(Cl)cc1)c1ccc(Cl)cc1 |  | 20.4 µM (active)
O=C(NC(=O)c1cc(F)c(F)cc1Cl)Nc1cc(F)ccc1N1CCC(C(=O)O)CC1 |  | 6.34 µM (active)
ClC1=C(Cl)[C@]2(Cl)[C@@H]3[C@@H]4C[C@@H]([C@H]5O[C@@H]45)[C@@H]3[C@@]1(Cl)C2(Cl)Cl |  | 31.5 µM (active)
Cc1ccccc1O | inactive | 
O=C(N[C@H]1CN2CCC1CC2)c1cc2ccoc2cn1 | inactive | 
Nc1ccc(-c2ccc(N)cc2)cc1 |  | 33.1 µM (active)
Clc1ccc(Cl)cc1 | inactive | 
Cc1cc2c3c(c1)C(c1ccccc1)=N[C@@H](NC(=O)c1ccncc1)C(=O)N3CC2 |  | 40.4 µM (active)
O=C(O)C(F)(F)C(F)(F)C(F)(F)C(F)(F)C(F)(F)C(F)(F)C(F)(F)C(F)(F)C(F)(F)F |  | 81.5 µM (active)
C[C@]12CCC(=O)C=C1CC[C@@H]1[C@@H]2CC[C@@]2(C)[C@H]1CC[C@]2(C)O |  | 73.6 µM (active)
CC(C)(O)C(=O)Nc1ccc([N+](=O)[O-])c(C(F)(F)F)c1 |  | 42 µM (active)
CCOCCOC(C)=O | inactive | 

From PubChem BioAssay (EPA / NIEHS)
